Screening results from PubChem BioAssay.
Mdm2-MdmX inh – inhibitors of human Mdm2-MdmX association, primary screen, cell-based, luminescence, split luciferase, SaOS-2, uHTS | inhibition, % at 8 µM | SaOS-2 split-luciferase Mdm2/MdmX complementation | hit rate 3% among 330,000;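 active = inhibition of at least 50% at 8 µM in the primary screen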
CSC inhib – cancer stem cell viability inhibitors, primary screen, luminescence | cancer stem cell-like cells viability | inhibition, % at 7.5 µM | hit rate 1.1% among 300,000 | AID 2717, 2010; in the data active = inhibition above about 75%; tested in HMLE shEcad cells
aSyn 5UTR inh – MLPCN primary screen, SNCA 5' untranslated region; AID 1813, 2009; inhibition, % (tested at 7.5 µM); alpha-synuclein 5'UTR reporter, inhibitor activity; hit rate 0.82% among 300,000; in the data active = inhibition above about 60%;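 also: H4 neuroglioblastoma cells stably carrying SNCA 5'UTR luciferase fusion; 0% = DMSO wells and 100% = positive control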
Beta apoptosis – inhibitors of cytokine-induced beta cell apoptosis, primary screen, luminescence | protection from apoptosis, % (concentration not given with the values) | hit rate 0.8% among 300,000 | INS-1E cytokine-induced death, ATP luminescence, 48 h; percent of positive-control rescue, neutral wells zero | AID 435005, 2010;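 active = Every replicate reaches about 75%, or at least half do and their mean reaches it too, limit read from the data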;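 also: 0% = cytokine-treated negative control wells and 100% = positive control rescue; higher means more ATP so stronger rescue from cytokine killing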
A1 inh – caspase 3/7 activation in MEF A1-2A-BIM cells, primary screen, A1 inhibitor project, cell-based, luminescence, HTS | caspase activation, % (concentration not given with the values) | Caspase-Glo 3/7 luminescence, 3 h; percent of clofoctol response, vehicle zero | hit rate 0.066% among 330,000 | AID 2462, 2010;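 active = over half of replicate activation scores above 10%, or exactly half above 10 with the replicate mean above 10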
Mdm2-MdmX conf – Mdm2-MdmX complex disruptors, retested hits, confirmation, luminescence, single concentration | shares compounds with Mdm2-MdmX inh | Mdm2-MdmX binding, luminescent assay | inhibition, % at 8 µM | hit rate 55% among 10,000 | AID 489028, 2010; in the data active = inhibition above about 40%
Full FLuc ctr – full-length luciferase signal inhibition, confirmation, counter-screen for Mdm2/MdmX interaction inhibitor project, cell-based, single concentration, SaOS-2. shares compounds with Mdm2-MdmX inh. SaOS-2 full-length luciferase counterscreen, luminescence. inhibition, % at 8 µM. hit rate 77% among 6,200;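 active = mean inhibition at 8 µM reaching about 37%, which flags the compound as non-specific, limit read from the data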;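 also: p53-null SaOS-2 cells with luciferase driven by a doxycycline-inducible promoter; compound on cells about two nights before reading with doxycycline added after day one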
Numbers without * were called inactive. Sampled rows, rich in hits. Any-hit rate of the full collection: about 4.1%.

`COc1ccc(/C=C2\SC(=S)N(Cc3cccnc3)C2=O)cc1C` gave Mdm2-MdmX inh 59*, CSC inhib 80*, aSyn 5UTR inh -127, Beta apoptosis -3, A1 inh 0 and Mdm2-MdmX conf 32.
Clc1cccc(-c2ccc(-c3nc4ccccn4c3NCc3ccccc3)cc2)c1 was read as Mdm2-MdmX inh 59* and Mdm2-MdmX conf -57.
COc1ccc(Cl)cc1NC(=O)c1nnn(CC(=O)Nc2cc(C)cc(C)c2)c1N was read as Mdm2-MdmX inh 94*, CSC inhib -2, aSyn 5UTR inh -9, A1 inh 2, Mdm2-MdmX conf 57* and Full FLuc ctr 55*.
O=C(CN1CCCCC1)Nc1cc(Cl)ccc1Oc1ccccc1 was read as Mdm2-MdmX inh 6, CSC inhib 72, aSyn 5UTR inh 48, Beta apoptosis -4 and A1 inh 0.
CCCn1cnc2cc(NC(=O)c3cccs3)ccc21 was read as Mdm2-MdmX inh -53, CSC inhib 6, aSyn 5UTR inh -113, Beta apoptosis 5 and A1 inh -3.
Screening COc1ccc(/C=N/NC(=O)c2nc(-c3ccccc3)cc(-c3ccccc3)n2)cc1OC returned Mdm2-MdmX inh 72*, CSC inhib -11, aSyn 5UTR inh -59, Beta apoptosis 5, A1 inh 1, Mdm2-MdmX conf 71* and Full FLuc ctr 86*.
N#Cc1c(C(F)(F)F)cc(-c2ccccc2)nc1SCC(=O)Nc1sc2c(c1C#N)CCC2 was read as Mdm2-MdmX inh 72*, CSC inhib 7, aSyn 5UTR inh 18, Beta apoptosis -4, A1 inh 1, Mdm2-MdmX conf 64* and Full FLuc ctr 55*.
`O=C(O)COc1ccccc1/C=N/NC(=O)CSc1nc2ccccc2s1` gave Mdm2-MdmX inh -17, CSC inhib 0, aSyn 5UTR inh -2, Beta apoptosis -6 and A1 inh 2.
Screening N=c1n(CC(=O)c2ccc(Br)cc2)c2ccccc2n1Cc1ccccc1 returned Mdm2-MdmX inh 97*, CSC inhib 33, Beta apoptosis 16, A1 inh 0, Mdm2-MdmX conf 75* and Full FLuc ctr 55*.
For Cc1cccc2cc(C#N)c(N3CCN(C)CC3)nc12 the results were Mdm2-MdmX inh 54*, CSC inhib -12, aSyn 5UTR inh 12, Beta apoptosis 3, A1 inh 0 and Mdm2-MdmX conf 7.
Screening COc1ccc(C(C)=O)cc1CSc1nc2ccccc2c(=O)n1-c1ccccc1 returned Mdm2-MdmX inh 8, CSC inhib 3, aSyn 5UTR inh 25, Beta apoptosis 0 and A1 inh 1.
Screening CCOC(=O)/C(=C\Nc1ccccc1C(F)(F)F)Sc1ncc(C(F)(F)F)cc1Cl returned Mdm2-MdmX inh -3, CSC inhib -1, aSyn 5UTR inh 1, Beta apoptosis 9 and A1 inh 0.
CCOC(=O)Cc1csc(NC(=O)C(NC(=O)C2CCC(C)CC2)C(C)C)n1 (centres undefined) was read as Mdm2-MdmX inh -16, CSC inhib -7, aSyn 5UTR inh 7, Beta apoptosis 6 and A1 inh 1.
Cc1cccc(N2CCN(C(=O)c3ccc(-n4cncn4)c([N+](=O)[O-])c3)CC2)c1C was read as Mdm2-MdmX inh 18, CSC inhib -7, aSyn 5UTR inh 20, Beta apoptosis -7 and A1 inh 2.
